Experimental findings from PubChem BioAssay (Tox21) are described below.

Records with an inconclusive call do not appear. The source made the active and inactive calls. Calls follow the shape of the dose curve; as a rule, active = well fitted cell-killing curve with a large enough effect in the repeat runs; inconclusive = weak or mixed curves; inactive = flat fitted curve, though single readings scatter.

The experiment in a line: qHTS assay to identify small molecule antagonists of the TGF-beta/Smad signaling pathway - cell viability counter screen (AID 1346824). Also: nearly all actives have a fitted effect of over 50% in size. The note with it: SBE-bla HEK293T viability, CellTiter-Glo luminescence; series mostly up to 76.8 µM. The text has this:
U.S. Tox21 Program National Center for Advancing Translational Sciences [NCATS] NIH Chemical Genomics Center [NCGC] U.S. Environmental Protection Agency [EPA] National Institutes of Environmental Health Sciences [NIEHS] National Toxicology Program [NTP] U.S. Food and Drug Administration [FDA] Tox21 Assay Overview: Transforming growth factor beta (TGF-beta) superfamily consists of a large number of structurally related dimeric proteins that act as hormones or local mediators in regulating a wide range of biological functions. This superfamily includes TGF-betas themselves, the bone morphogenetic proteins (BMPs) and the activins. These ligands induce oligomerization of serine/threonine receptor kinases and phosphorylate the cytoplasmic signaling molecules of Smad protein family. CellSensor SBE-bla HEK 293T cell line (Life Technologies, Carlsbad, CA), responsive to TGF-beta was used to screen Tox21 10K compound library for identification of agonists/antagonists of the Smad signaling pathway. This cell line contains a beta-lactamase reporter gene under control of the Smad binding element (SBE) stably integrated into HEK 293T cells. Also cytotoxicity of the compounds was tested in parallel by measuring the cell viability using CellTiter-Glo assay system in the same wells.
Tox21 Assay Protocol Summary: SBE-bla HEK 293T cells were dispensed at 4,000/well in 5 uL of assay medium into black wall/clear-bottom 1536-well plates using a Multidrop Combi (ThermoFisher Scientific, Waltham, MA) dispenser. After the assay plates were incubated at 37 C and 5% CO2 for an overnight, 23 nL of compounds dissolved in DMSO, positive controls or DMSO only was transferred to the assay plate by a Pintool station (Kalypsys, San Diego, CA). Compound transfer was followed by the addition of 1 uL of 0.25 ng/mL TGF-beta1 or assay buffer using two separate tips of Flying Reagent Dispenser (FRD, Aurora Discovery, San Diego, CA). The assay plates were incubated at 37 C and 5% CO2 for 5 hr. One uL of LiveBLAzer B/G FRET substrate (Life Technologies) was added using a Flying Reagent Dispenser (FRD, Aurora Discovery, San Diego, CA) and the plates were incubated at room temperature for 2 hr. Fluorescence intensity (405 nm excitation, 460 nm and 530 nm emissions) was measured using an Envision plate reader (PerkinElmer, Shelton, CT). For cytotoxicity read, 4 uL of CellTiter-Glo reagent (Promega Corporation, Madison, WI) was added to each well of the assay plates using FRD. After 30 min incubation at room temperature, the luminescence intensity was measured using ViewLux plate reader (PerkinElmer).
On to `CCCOCCC`, for which the compound was classed as inactive.

Turning to `O=C1CCC(C2CCCCC2)CC1`, the compound was classed as inactive.

In the case of `CC1=NN(c2cc(Cl)c(S(=O)(=O)O)cc2Cl)C(=O)C1N=Nc1ccc(S(=O)(=O)O)cc1` (stereo not given), the call was inactive. As for `O=c1[nH]cnc2c1ncn2[C@@H]1O[C@H](CO)[C@@H](O)[C@H]1O`, the compound was called inactive.

Regarding `CC(C)C(=O)OCC(C)(C)C(O)C(C)C` (stereo not given), the outcome was inactive. Regarding `CC(Oc1c(Cl)cccc1Cl)C1=NCCN1` (stereo not given), the compound was classed as inactive. `N#Cc1ccc(C(c2ccc(C#N)cc2)n2cncn2)cc1`: the compound was classed as inactive. Take `CC(C)C(=O)OC/C=C/c1ccccc1`: the call was inactive. As for `C=O`, the compound was called inactive.

In the case of `O=C(O)C(=O)Cc1c[nH]c2ccccc12`, the outcome was inactive. Take `Cc1ccc([N+](=O)[O-])c(N)c1`: the result was inactive. Turning to `CN(C)CCOc1ccccc1Cc1ccccc1`, the outcome was inactive. For `CC(=O)N[C@@H](CC(C)C)C(=O)O`, the result was inactive.

In the case of `C1CCOC1`, the call was inactive. With `CC1=CC(=O)CC(C)(C)C1=O`, the outcome was inactive. In the case of `O=c1[nH]c(=O)n([C@H]2C[C@H](O)[C@@H](CO)O2)cc1C(F)(F)F`, the compound was called inactive. Consider `CCC/C=C/CO`, for which the call was inactive.

Regarding `C[C@]12C(=O)OC(=O)[C@H]1[C@H]1C=C[C@@H]2C1`, the outcome was inactive. For the compound `CCOc1ccc(NC(N)=O)cc1`, the call was inactive. Consider `CCCC1CCC(=O)O1` (stereo not given), for which the compound was classed as inactive. Consider `CN1C(=O)CC(c2ccccc2)C1=O` (stereo not given), for which the result was inactive. `CC(C)O`: the outcome was inactive. For `O=C(CCCl)NCc1ccccc1`, the call was inactive.

Take `O=C1Nc2ccc([N+](=O)[O-])cc2C1=O`: the call was inactive.

As for `CC1(C)C(=O)N(Cl)C(=O)N1Br`, the outcome was inactive. For `OCCN(CCO)CCN(CCO)CCO`, the compound was classed as inactive. Then `CC(CNC1CCCCC1)OC(=O)c1ccccc1` (stereo not given), with “inactive”; and `NC(=O)NS(=O)(=O)c1ccc(Cl)cc1`, with “inactive”. For the compound `Cc1cc2nc(N)sc2cc1C`, the call was inactive. As to `CCCCCCCCCC#N`, the compound was called inactive. As to `CCOc1ccc(NS(=O)(=O)c2ccc(N)cc2)nn1`, the compound was called inactive. `Cc1ccc([N+](=O)[O-])cc1Cl`: the compound was classed as inactive. For `CC1CN(c2ccccc2)NC1=O` (stereo not given), the call was inactive. As to `CC1=C(O)C(=O)OC1C` (stereo not given), the compound was classed as inactive. Then `NC(=O)Cc1cccc(C(=O)c2ccccc2)c1N`, with “inactive”; and `Cc1c(-c2ccccc2)oc2c(C(=O)OCCN3CCCCC3)cccc2c1=O`, with “inactive”; and `CCCCCCC`, with “inactive”. As for `CC(C)CC(=O)OCc1ccccc1`, the compound was called inactive. Turning to `FC(F)(F)c1ccccc1`, the compound was called inactive. Turning to `C=C(C)C(=O)OCCOP(=O)(O)O`, the compound was called inactive.
